From PubChem
Ub-GFP proteasome: proteasome inhibitors stabilizing ubiquitin-GFP reporter; 67,000 tested, under 10 active; Ubiquitin-GFP reporter cells, proteasome inhibition, GFP fluorescence; response scale: untreated = 0%, 10 µM MG-132 = 100%; Potency, µM (doses to about 45.9 µM), for the others: at the highest dose activation (GFP accumulation), hits mostly activators; AID 526; active = well fitted activation curve with a large enough effect, not every such curve was filed as active; inconclusive = small, poorly fitted or top-dose-only effect, or another doubt; inactive = no such curve, though single readings can be large or run the other way; note: potency is the fitted concentration of half-maximal effect
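Reporter cells (U2OS, ubiquitin-G76V-GFP fusion) are plated overnight, then treated 4 hr at 37 °C with compound titrations from 46 uM down to 2.9 nM. Activity is scaled against untreated cells and 10 uM MG-132.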
Epigenetic mod: epigenetic modulators derepressing GFP locus in mouse cells; mouse C127i GFP locus derepression, cytometry, 30 h; Potency, µM (top dose mostly 46.1 µM), without a hit: at the top dose GFP derepression (activation); hit rate 0.09% among 68,000; AID 597; note: % of control where 0% means no effect
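Derepression screen: silenced CMV-GFP reporter in murine C127i cells, 30 h compound incubation at 37 C, washed cells imaged by laser-scanning cytometer to enumerate GFP-expressing objects of 20 to 120 um.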
ERK AVP inh: vasopressin-driven ERK pathway inhibition. HEK293-V1b, vasopressin-stimulated pERK AlphaScreen. Potency, µM (series often up to 57.5 µM), without a hit: at the highest dose activity, negative = inhibition, actives largely listed as inhibitors. hit rate 0.99% among 72,000. AID 995; note: potency is the fitted concentration of half-maximal effect; % is set by controls: 0 for no effect and ±100 for the full control effect; nearly all actives have a fitted effect of over 55% in size
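V1b-HEK293 cells; cpd 30 min 37C; 25 nM vasopressin 5 min; lyse 10 min; AlphaScreen beads 5 hr RT. Normalized to DMSO basal and 25 nM vasopressin; AC50 by Hill fit.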
Hsp90 Hop PPI: changes Hsp90-Hop TPR2A binding signal, up or down; AlphaScreen TPR2A-His6 binding biotin-Hsp90 C-terminal peptide; Potency, µM (doses to about 57 µM), inactives show top-dose activity change, negative = inhibition; hit rate 0.44% among 71,000; AID 595; active = well fitted curve in either direction with a large enough effect; inconclusive = small, poorly fitted or top-dose-only effect, or another doubt; note: potency is the fitted concentration of half-maximal effect; % is set by controls: 0 for no effect and ±100 for the full control effect
Tau fil binding: binders of human tau filaments; P10636; recombinant tau filaments, thioflavin S fluorescence, 15 h; filaments grown with octadecylsulfate alongside compound; Potency, µM (top dose mostly 57.1 µM), inactives show at the top dose activity change, negative = inhibition; hit rate 2% among 71,000; AID 596;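 note: potency is the fitted concentration of half-maximal effect; % is set by controls: 0 for no effect and ±100 for the full control effect; actives lower thioflavin S fluorescence by blocking filaments or displacing dye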
Target sequence (P10636 whole entry, looked up): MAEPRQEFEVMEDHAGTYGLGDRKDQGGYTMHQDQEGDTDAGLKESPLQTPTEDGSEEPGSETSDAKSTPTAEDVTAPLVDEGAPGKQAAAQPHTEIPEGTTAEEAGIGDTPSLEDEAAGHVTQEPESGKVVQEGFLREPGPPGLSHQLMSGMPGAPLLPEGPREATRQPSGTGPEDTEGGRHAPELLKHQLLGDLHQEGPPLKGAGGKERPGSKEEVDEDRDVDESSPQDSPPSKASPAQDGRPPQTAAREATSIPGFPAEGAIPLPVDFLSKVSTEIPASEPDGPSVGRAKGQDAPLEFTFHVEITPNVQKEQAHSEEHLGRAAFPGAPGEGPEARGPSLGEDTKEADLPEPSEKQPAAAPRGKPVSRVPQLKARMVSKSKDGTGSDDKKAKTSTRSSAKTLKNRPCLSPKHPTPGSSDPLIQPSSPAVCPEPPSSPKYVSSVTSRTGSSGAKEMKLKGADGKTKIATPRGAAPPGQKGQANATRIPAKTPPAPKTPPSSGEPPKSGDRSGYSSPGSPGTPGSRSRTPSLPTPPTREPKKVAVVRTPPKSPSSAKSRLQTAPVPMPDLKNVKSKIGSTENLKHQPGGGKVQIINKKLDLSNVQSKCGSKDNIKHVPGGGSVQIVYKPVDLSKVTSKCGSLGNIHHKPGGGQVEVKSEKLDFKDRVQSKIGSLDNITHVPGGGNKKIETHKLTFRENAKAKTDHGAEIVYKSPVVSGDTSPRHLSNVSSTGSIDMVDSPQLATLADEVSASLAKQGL
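Quantitative HTS: thioflavine S signal from ODS-induced tau filaments, excited at 450 nm, emission 510 nm. Conditions: 1 uM tau, 30 uM ODS, 15 h at 37 C, pH 7.4.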
HBB splicing: alters splicing of the hemoglobin beta chain; HBB splicing reporter cell assay, activation; EGFP reporter with mutant IVS2-654 intron; response scale: normalised to 500 nM splice-correcting PNA; Potency, µM (top dose mostly 46.1 µM), for the others: at the top dose activation, usual class: activators; hit rate 0.06% among 65,000; AID 925; note: potency is the fitted concentration of half-maximal effect; 0% is about no effect
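Compounds were applied for 2 days to HeLa EGFP-654 cells, 500/well in Optimem with 2% FCS. The reporter's EGFP is disrupted by mis-splicing of beta-globin intron IVS2-654. Readout: summed well GFP fluorescence from 488 nm laser scanning; reference was 500 nM antisense […] 654 PNA.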
Numbers without * were called inactive; u = inconclusive; x = no result given; ! = a repeat was not active; [ ] = remark or other dose. Sampled rows, rich in hits. Any-hit rate of the full collection: about 3%. Unless noted, calls come from the whole dose curve; as a rule, active = well fitted curve in the direction sought with a large enough effect; inconclusive = small, poorly fitted or top-dose-only effect, or another doubt; inactive = no such curve, though single readings can be large; an effect the other way counts as inactive or inconclusive.

SMILES | Ub-GFP proteasome | Epigenetic mod | ERK AVP inh | Hsp90 Hop PPI | Tau fil binding | HBB splicing
CC(C)C[C@H]1C(=O)N2CCC[C@@H]2[C@]2(O)O[C@](NC(=O)[C@@H]3C=C4c5cccc6[nH]c(Br)c(c56)C[C@H]4N(C)C3)(C(C)C)C(=O)N12 | -3% | 1% | -21% | -10% | 32µM* | x
Cc1cnc(CNc2ncnc3ccc(-c4ccc(N(C)C)cc4)cc23)cn1 | -1% | 11%[9.22 µM] | u | -21% | 25µM* | 1%
Cc1occc1C(=O)Nc1ccccc1C(=O)O | 6% | -2% | 8% | 3% | 8% | -4%
COc1ccc(CCNC(=O)COC(=O)c2ccco2)cc1OC | -2% | 0% | -3% | 0% | -6% | 0%[57.5 µM]
Cc1ccc(Oc2ccc(NC(=O)c3ccco3)cc2)cc1 | 3% | 2% | u | 27% | -14% | -1%
Cc1nc(NCc2ccccc2)[nH]c(=O)c1CCC(C)C | 10% | 2% | 8% | -1% | 16µM* | -2%
CCc1ccc(NC(=O)Nc2cccs2)cc1 | -12% | 1% | 4% | -14% | 25µM* | 0%
CC(C)C12CN3CC(C(C)C)(CN(C1)C31C(=O)Nc3ccccc31)C2=O (stereo unspecified) | 3% | -4% | -10% | 0% | 16µM* | -7%
CC(C)C12CN3CC(C(C)C)(CN(C1)C3c1ccccc1O)C2=O (stereo unspecified) | 18%[9.17 µM] | 0% | 6% | -1%[11 µM] | -9%[11.4 µM] | 1%[0.0738 µM]
CC(C)(C)OC(=O)C1=NOC2(C=CC(=O)C=C2)C1 | x | x | 8%[11.5 µM] | x | x | 0%[9.22 µM]
CC(C)CO/N=C1/C[C@@H](O)[C@@H](O)[C@@H]2[C@@H]3C(=O)N([C@@H](C)c4ccccc4)C(=O)[C@H]3CC[C@H]12 | x | x | 1%[11.5 µM] | x | x | 2%[9.22 µM]
O=c1[nH]cc(CS(=O)(=O)Cc2c[nH]c(=O)[nH]c2=O)c(=O)[nH]1 | 5%[9.17 µM] | 0%[9.22 µM] | 0%[11.5 µM] | -2%[11 µM] | 0%[11.4 µM] | -1%[9.22 µM]
COc1ccccc1N1CCN(CCn2c(=O)[nH]c3c([nH]c4ccccc43)c2=O)CC1 | 7% | 0% | 8% | 5% | 40µM* | x
COc1ccc(N2CCN(Cc3nc(-c4ccc(Cl)cc4Cl)no3)CC2)cc1 | 8% | 2% | -28% | -14% | 13µM* | 0%
C=CCN(CC=C)c1nc2ccccc2nc1C(C#N)C(=O)OCCOC (stereo unspecified) | 2% | 0% | 6% | -5% | 173% | 1%
CC1(C)CC(Nc2ccc(Nc3ccccc3)cc2)CC(C)(C)N1 | -4%[9.17 µM] | 3%[9.22 µM] | -12%[11.5 µM] | -9%[11 µM] | 1.6µM* | 0%[9.22 µM]
Cc1ccc2[nH]c3c(c2c1)CCc1cn[nH]c1-3 | 1% | 0% | u | -4% | 7.9µM* | 1%[1.84 µM]
C=C1C(=O)C=C2CN(C(=O)c3ccccc3)[C@@](Cc3ccc(F)cc3)(C(=O)OC)[C@@H]12 | x | x | 10µM* | -1% | -10% | -1%
CCOc1ccc(-c2n[nH]c(C)c2Oc2ccc(OC)cc2)c(O)c1 | 0% | 5% | 40µM* | -7% | u | 1%[0.369 µM]
N#C[C@H](C(=O)O)C(c1c(Cl)cccc1Cl)[C@H](C#N)C(=O)O | -2%[9.17 µM] | -3%[9.22 µM] | -2%[11.5 µM] | -2%[11 µM] | -3%[11.4 µM] | 3%[9.22 µM]
OC(CNc1nc2ccccc2s1)c1ccccc1 (stereo unspecified) | 3% | 3% | 25µM* | 3% | 9% | x
CN(C)c1ccc(-c2nccc(Nc3ccc(F)cc3)n2)cc1 | -7% | -8%[9.22 µM] | u | u | 86% | 0%
CN(C)c1ccc(-c2cncnc2NCc2ccccc2)cc1 | 7% | 3%[9.22 µM] | 25µM* | -24% | -11% | 2%
CCCn1c(=O)[nH]c2nc(-c3ccc(S(=O)(=O)O)cc3)[nH]c2c1=O | 0% | -1% | -25% | -6% | u | x
O=C(CCCOc1ccc(Cl)cc1Cl)N1CCN(c2ccccn2)CC1 | 0% | -3% | 40µM* | -3% | 29% | 0%
SMILES | Ub-GFP proteasome | Epigenetic mod | ERK AVP inh | Hsp90 Hop PPI | Tau fil binding | HBB splicing
C/C(=N\O)c1cccc[n+]1Cc1ccccc1 | 0%[9.17 µM] | -3%[9.22 µM] | -17%[11.5 µM] | 7%[11 µM] | 3%[11.4 µM] | 3%[9.22 µM]
O=C(O)/C=C/c1ccc(O)c(O)c1 | x | 0%[20.6 µM] | -1% | x | x | x
OC(COc1ccc2cc(Br)ccc2c1)CN1CCN(c2ccccn2)CC1 (stereo unspecified) | 2% | -3% | 25µM* | -3% | 12% | 0%
O=C(O)CC1(CC(=O)O)Nc2ccccc2SC1=O | -2%[9.17 µM] | 0%[9.22 µM] | -4%[11.5 µM] | -3%[11 µM] | 7%[11.4 µM] | 0%[9.22 µM]
CCn1c2ccccc2c2nnc(SCc3ccccc3)nc21 | 0% | x | 14% | -7%[2.3 µM] | -22% | -1%
O=[N+]([O-])c1cccc(C(F)(F)F)c1 | x | x | -9% | 2% | -3% | 0%
Nc1c(S(=O)(=O)O)cc(S(=O)(=O)O)c2ccc(N=Nc3ccccc3)c(O)c12 | 2%[9.17 µM] | 1%[9.22 µM] | -17%[11.5 µM] | u | -1%[11.4 µM] | 1%[9.22 µM]
CCC/C=C(\CCC)C(NS(=O)(=O)c1ccc(C(F)(F)F)cc1)c1ccc(-c2ccccc2)cc1 (stereo unspecified) | x | x | 15% | 7% | 166% | -3%
CC(=O)c1cccc(NC(=O)Nc2cc3sccc3n2C)c1 | 0% | 0% | u | -21% | 3.2µM* | 0%
COC(=O)c1c(C)n(-c2ccc(OC)cc2)c2ccc(O)cc12 | -4% | -3% | 25µM* | -18% | 119% | -2%
Cc1ccc2c(c1)nnn2C1CCN(C(=O)NC23CC4CC(CC(C4)C2)C3)CC1 | 0% | -2% | 3% | 0% | -3% | x
